From the supplement of paper PMC10681739

molecular target: RUNX1 (UniProt Q01196); experiment: RUNX1 binding intensity (PBM fluorescence) in presence of ETS1, normalised to RUNX1-only experiment (arbitrary fluorescence units); higher = stronger binding; conditions: RUNX1 concentration 2 nM; ETS1 concentration 25 nM
Method: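 Cooperative gcPBM on 36-bp genomic probes with neighbouring ETS1 and RUNX1 sites. Recombinant human RUNX1 (2 nM) was incubated alone or with ETS1 (25 nM) and detected with anti-RUNX1 antibody plus Alexa488 secondary. Values are medians over 4 replicate spots; the RUNX1+ETS1 data were normalised to the RUNX1-only data. The probes sit in constant array flanks that are not printed.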
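Further: Full-length recombinant human ETS1 or RUNX1 bound to double-stranded 36-bp genomic probes on microarrays, detected by protein-specific primary antibody and Alexa488 secondary, spot fluorescence as median of four replicate spots.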

RUNX1, sequence (Q01196 whole entry): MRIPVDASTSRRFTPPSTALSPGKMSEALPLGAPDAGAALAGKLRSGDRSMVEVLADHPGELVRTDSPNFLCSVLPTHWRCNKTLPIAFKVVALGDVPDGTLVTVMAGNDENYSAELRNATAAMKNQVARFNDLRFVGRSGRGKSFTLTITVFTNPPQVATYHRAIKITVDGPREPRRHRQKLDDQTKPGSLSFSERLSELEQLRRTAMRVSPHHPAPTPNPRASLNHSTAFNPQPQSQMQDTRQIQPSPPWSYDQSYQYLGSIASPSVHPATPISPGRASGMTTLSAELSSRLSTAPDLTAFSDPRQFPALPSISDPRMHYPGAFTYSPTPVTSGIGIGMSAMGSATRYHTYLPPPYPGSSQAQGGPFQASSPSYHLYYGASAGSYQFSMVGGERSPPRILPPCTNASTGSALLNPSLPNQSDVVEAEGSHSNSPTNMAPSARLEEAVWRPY

Sequence	RUNX1 binding intensity
CCTCTGAGGCAGGAAGCTGCGGTGAAGTCTGAAGTT	2070
TGAGCCCTACTTCCGGTGGTGCTGTGGTCTGCCCCT	2330
ACGACGTCCCGGAAGTGCTGCGGCAATGTTGCTCTT	1470
GGGCAGGAAGGAAGAGGGCTCCTCCCCACAAGCTCT	862
ACATGGTCTCGCTTCCTGTTTACACCACAGAAAGCT	1850
GGGCTCCCAGAAGGATGTGGTTTCTGAGTACGTTGG	1260
GAGAGGAGGATGTTGTCAGATACCCACAAATGAGAA	889
AATCCAACACTTCCTCCTCCACCGCAGAAAGGCAAC	2670
AGCCAACAGGAAGCTGCAGAGACTAAACCACAGCAA	1390
CCCGCTACACAAGGCGGATGTGGTACCCTCACTTGT	1530
CCTCCCACCTTGGCAGGAAGCGGTTTATCAGATTAA	2280
TTAACCAGACATTTCCTGTGGTCTAAGGTGACCCCA	2710
GCGGGGACCCGGATGTGTGTGGTGGCGGCGGCCGAA	1220
TATGTGTTTTAGGCAGGATGTGGGTTTTAGTCTTTC	2200
TGTTGTAGGGGAAGTGGTGTGTGGTATTCCTGGGGA	1070
GCACTTCCGGAGCCGGGCGTCTACAGACCGCGGCCA	2190
AGCTCAATTTCCTGGCGTGTAACATGGCCACAAGGG	1390
CTTAGCGGAAGAGGCGTGACCCAGGCGTACCGCAGG	870
GAGTCGCTTCCGCTCCCGCCCCGCTCTGTGGCGTAG	1980
TTTTTAAGGTCAGGATGTGGGCACATCTAAGGGGCA	1370

Sequence	RUNX1 binding intensity
TATTCATGACATCCTGTCGGGCTTGTGGGCTGCGTA	1430
CTGGTTTCATTTCCGGGTGCGGCTTCTGTCATAAAG	2460
ACATTTCCTTTTGGTATTTAAAGTAACCACACAGAA	2120
CCAGCTACACAGGATGCTGCGGTGGGCGGAATGCTC	1970
AGGGTGTGGAGGAAGTGGCTTACAACCACTTTGTCT	1090
AGCGCTTCCTGGCTCCGGCCCCGCCCCTGCGGTCGG	1880
GCGGAGGCGGAAGTCGTGCTGCTGCTGACCACGGCT	1370
CCGGGCTGCGGAAGGCGGGAACTCTGCGGTTCGCGG	1090
GAAATGAGAGAACGGAAACCACAAGTCAAGGGGCTT	4480
GCCCCCGGAAGCTGTCGCCCCGTGCGGTGTGTGCTG	1330
GAGGCCCAGGATGTGGCTGGAGGCCTGTGGTGGGAC	864
GACCAATGTAAACAAGGATGTGGGTTCTCCGGGCAC	928
AGAGCGAGGAGGACTTCCTGCGGCAGGTCGGCGTGA	1080
GCCATGGCCACTTCCTGCTTGTAACCACAGCCCAGA	5520
AAGAGGAAGTCCCAAATTGCTTTTTAACCACCAACA	888
AACAAACCGGATGGGGTTGCCACCCGCAATCTTGTC	2140
CGGCATCTGACAGGATGTGGGCAGGGAGAGAGAGAC	4210
GCGGGGCGCAGGAAGCGGGGCGAAACCACTGTTGGC	1010
CATACAGGATGCTGGGGTATGTAAAACAAACCACGG	964
GTTTCATGTTAAGTAGGATGTGGTCAGTTAGCTTCG	1290
